# Reference: PubChem BioAssay
# Where “and” joins values, the source holds several entries; their conditions need not be identical. Equal entries are not always repeated.
# Target: Pro-neuregulin-1, membrane-bound isoform (Homo sapiens) (UniProt Q02297)
# Test: NRG1 binders on small-molecule microarrays, primary screen, psychiatric disease protein project, biochemical, small-molecule microarray, fluorescence 635/667 (AID 1075);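 note: score combines 667 nm spot fluorescence with signal to noise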
# Details: NRG1 binding, 635 nm fluorescence, higher = more signal
# Sequence of Pro-neuregulin-1, membrane-bound isoform (Homo sapiens) (Q02297 whole entry, looked up, canonical isoform): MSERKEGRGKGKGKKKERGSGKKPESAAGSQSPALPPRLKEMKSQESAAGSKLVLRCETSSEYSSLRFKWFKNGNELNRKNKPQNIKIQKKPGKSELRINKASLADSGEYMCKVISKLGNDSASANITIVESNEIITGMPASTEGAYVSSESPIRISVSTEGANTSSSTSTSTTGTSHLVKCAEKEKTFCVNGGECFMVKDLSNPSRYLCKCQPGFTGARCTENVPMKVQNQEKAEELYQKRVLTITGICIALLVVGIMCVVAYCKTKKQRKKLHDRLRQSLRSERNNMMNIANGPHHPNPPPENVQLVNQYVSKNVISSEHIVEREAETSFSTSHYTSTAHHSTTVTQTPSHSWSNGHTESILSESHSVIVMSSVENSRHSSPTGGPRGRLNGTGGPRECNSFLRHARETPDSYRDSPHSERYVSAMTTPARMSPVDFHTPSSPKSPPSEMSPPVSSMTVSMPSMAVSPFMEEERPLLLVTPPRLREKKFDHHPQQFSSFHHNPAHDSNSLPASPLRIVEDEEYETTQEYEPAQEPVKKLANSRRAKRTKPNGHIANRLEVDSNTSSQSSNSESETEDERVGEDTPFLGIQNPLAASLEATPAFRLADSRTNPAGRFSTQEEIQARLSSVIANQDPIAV
row,Compound,composite z-score
1,C=CCN(CCCC)C(=O)C1N(c2ccc(CCO)cc2)C(=O)C2C(C(=O)O)C3C=CC21O3 (configuration not stated),-1.32 and -0.402
2,COC(=O)C1=C(C)N(Cc2ccccc2)C2=C3C(=O)N(c4ccccc4)C(=O)[C@@H]3[C@@](O)(C(=O)OC)C(=O)N2[C@@H]1c1ccccc1,0.383 and 0.418
3,CCC[C@@H]1C[C@@]1(CCC)[C@@H](NC(=O)c1ccc(-c2ccccc2)cc1)c1cccc(Cl)c1,-0.612 and 1.2
4,C=CCN(C(=O)C(c1cccs1)N(C(=O)/C=C\C(=O)O)c1ccc(CCO)cc1)C(C)(C)C (configuration not stated),1.04 and 2.28
5,C=CCN(Cc1ccccc1)C(=O)C1N(CCCCCCO)C(=O)C2C(C(=O)O)C3C=CC21O3 (configuration not stated),0.614 and 0.705
6,COc1ccc(COC(=O)NN=C2C[C@@H](O)[C@@H](O)[C@@H]3[C@@H]4C(=O)N(C(C)(C)C)C(=O)[C@@H]4CC[C@H]23)cc1,1.46
7,O=C1NC(=O)C2C1C=CC(C(O)c1ccc([N+](=O)[O-])cc1)N2Nc1ccc(Cl)cc1Cl (configuration not stated),1.18 and 1.78
8,COC(=O)C1=C(C)N(Cc2ccccc2)C2=C3C(=O)CCC[C@@H]3[C@@](O)(C(=O)OC)C(=O)N2[C@@H]1c1ccccc1,-0.046 and -0.158
9,C[N+](C)(C)CCCCNC(=O)[C@H]1C[C@H]2C(=O)N[C@@H](CCCC[N+](C)(C)C)C(=O)N2[C@H]1c1cccc(OCCO)c1,1.24 and 0.211
10,C=CCN(CCCCC)C(=O)C1N(c2ccc(CCO)cc2)C(=O)C2C(C(=O)O)C3C=CC21O3 (configuration not stated),-0.638 and -0.72
11,CC(C)C(=O)N[C@@H]1CCCN1C(=O)C=Cc1ccccc1,0.208
12,C[C@@H](ON=C1[C@H]2CCn3c(=O)n(-c4ccccc4)c(=O)n3[C@H]2[C@H](O)[C@@H]2O[C@H]12)c1cn([C@H](CO)Cc2ccccc2)nn1,0.11
